Bioassay records deposited in PubChem by Broad Institute.
PAX8 inh HTS: lowers PAX8-driven luciferase in RMG-I cells; RMG-I TPO-luciferase reporter, SteadyGlo, 24 h; inhibition, % at 12.6 µM; 1.2% of 360,000 active; AID 652154;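 active = mean replicate inhibition at least 60% with every replicate also reaching 60%; inconclusive = only one of the two criteria is met; inactive = mean below 60% and not all replicates reaching 60%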;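 also: luciferase light reporting Pax8 driven TPO promoter activity; plate controls were median of neutral control wells for no effect and mitoxantrone controls for full effect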
GSIS activator: GLuc luminescence reporter in INS-1E cells, primary screen for activators of glucose-dependent secretion of insulin | INS-1E GLuc reporter insulin secretion, 2-3 h | activation, % at 16.6 µM | 0.61% of 370,000 active;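 active = lowest replicate activation of at least 40%, so every replicate reaches that level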;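 also: 0% = median of neutral control wells and 100% = median of IBMX positive control wells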
C2C12 statin: suppression of simvastatin myotoxicity; C2C12 myotubes + simvastatin, ATP luminescence, 48 h; scaled: DMSO 0, geranylgeraniol control 100; 0.78% of 330,000 active; rescue of ATP level, % at 7.49 µM;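 active = mean ATP rescue above about 67%, or every replicate alone reaching that limit, limit read from the data, passing the limit was not always enough; inconclusive = no clear call, values can overlap the other calls; inactive = mean under the limit and some replicate under it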;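 also: myotubes were challenged with 10 µM simvastatin during compound exposure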
HIV Env fusion: blocks HIV Env-driven cell-cell fusion. HeLa-JRFL Env/CEM21 cell fusion, luciferase. inhibition, % at 12.3 µM. 1.1% of 360,000 active;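 active = mean replicate inhibition score of at least 50 and every replicate individually at or above 50; inconclusive = only one of the two criteria met; inactive = mean below 50 and not all replicates reaching 50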;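 also: 0% = plate neutral controls and 100% = maraviroc near 300 nM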
miR-122 sensor: inhibitors of miR-122 in Huh7 cells; activation (reporter increase), % at 12.5 µM; Huh7 miR-122 Renilla luciferase sensor, 48 h; neutral wells = 0, positive control = 100; 0.3% of 340,000 active;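 active = mean replicate activation score at least 90 and every replicate individually at or above 90; inconclusive = only one of the two criteria met; inactive = neither criterion met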;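 also: higher luciferase means less miR-122 activity so hits act as miR-122 inhibitors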
EWS-Fli inh: blocks EWS/Fli oncoprotein-driven transcription | A673 NR0B1-luciferase reporter, viability-normalised | inhibition, % at 12.6 µM | 0.67% of 350,000 active;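 active = mean inhibition of at least 50% after viability correction, with every replicate also passing that limit; inconclusive = mean reaches 50% but only one of two replicates passes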;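 also: firefly luciferase signal divided by Alamar Blue viability fluorescence both relative to DMSO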
Active calls of the source: *; ? = inconclusive; nt = not tested or not shown; + = active, no number; ! = a repeat was not active; [ ] = remark or other dose. Hits are enriched below; roughly 3.1% of the tested compounds scored in any of these assays.

SMILES	PAX8 inh HTS	GSIS activator	C2C12 statin	HIV Env fusion	miR-122 sensor	EWS-Fli inh
O=c1c2c(nc3nc(COc4ccccc4)[nH]n13)CCC2	nt	nt	-5	nt	-1	nt
Cc1cc(C)c2cc(CN(Cc3ccco3)C(=O)NCc3ccccc3)c(=O)[nH]c2c1	nt	nt	110*	nt	-5	nt
c1cnc2c(c1)ccc1cccnc12	77*!	-9	-47	-37	-21	62*!
C[C@@H]1CCCCO[C@@H](CN(C)C(=O)c2ccccc2)[C@H](C)CN([C@H](C)CO)C(=O)c2cc(NC(=O)Nc3ccc(C(F)(F)F)cc3)ccc2O1	102*	-3	nt	21[16.7 µM]	-16[16.7 µM]	6
CO[C@H]1CC[C@@H]2CCOc3ccc(C#N)cc3C(=O)N(C)C[C@@H](OC)[C@@H](C)C(=O)N(C)C[C@H]1O2	-7	6	75*	6[16.7 µM]	nt	1
O=C1OCCC1Sc1nnc(-c2ccccc2)o1 (configuration not stated)	nt	nt	10	nt	-4	nt
Cc1ccc(S(=O)(=O)Nc2ccc3c(c2)C(=O)N([C@@H](C)CO)C[C@H](C)[C@H](CN(C)Cc2ccc(C(F)(F)F)cc2)OCCCC[C@H](C)O3)cc1	108*	2	nt	33[16.7 µM]	-5[16.7 µM]	6
CC(=O)c1cc(NC(=O)c2cccc(C(F)(F)F)c2)c(=O)oc1/C=C/N(C)C	nt	nt	-13	-33	-7	nt
COc1ccc(C)cc1S(=O)(=O)Nc1cc(Cl)ccc1Cl	nt	-11	35	nt	215*	nt
N#CCCN(C(=O)CCl)c1cccc(Cl)c1	1	nt	1	15	-26	35
CC(C)c1nnc(NC(=O)c2nc(S(=O)(=O)Cc3ccc(F)cc3)ncc2Cl)s1	16	12	-70	19	9	nt
CN(C)C(=O)C[C@H]1C[C@H]2c3cc(NS(=O)(=O)c4ccc(F)cc4)ccc3O[C@H]2[C@H](CO)O1	-2	-4	-4	30[16.7 µM]	-2[16.7 µM]	5
C[C@@H]1CN([C@@H](C)CO)C(=O)c2cccc(NS(=O)(=O)c3ccc(F)cc3)c2O[C@@H]1CN(C)Cc1ccncc1	19	3	-6	nt	-2[16.7 µM]	9
CC(=O)N(C)C[C@@H]1Oc2ncc(-c3ccc(C(=O)N(C)C)cc3)cc2C(=O)N([C@@H](C)CO)C[C@H]1C	4	24	1	-6[16.7 µM]	4[16.7 µM]	-22
Cc1cc(=O)oc(C)c1C(=O)NCCC(C)C	nt	7	-24	nt	-7	-9
COc1ccc(NC(=O)N(C)C[C@H]2Oc3c(NC(=O)Nc4ccc(F)cc4)cccc3C(=O)N([C@H](C)CO)C[C@@H]2C)cc1	nt	-5	24	9[16.7 µM]	-6[16.7 µM]	-2
Cc1noc(C)c1S(=O)(=O)Nc1ccc2c(c1)C(=O)N([C@H](C)CO)C[C@@H](C)[C@H](CN(C)C)O2	-10	16	-10	nt	-6[16.7 µM]	-3
Cc1cc(C(=O)NC2CCCc3c2cnn3-c2ccc(C(C)(C)C)cc2)nn1C (configuration not stated)	42	-23	-4	82*	7	40
CCOc1cc(NC(=O)CCl)c(OCC)cc1NC(=O)CCl	76*	-52	33	19	-7	45
CC=Cc1ccc2n(c1=O)C[C@@H]1[C@@H](CO)[C@H](C(=O)Nc3ccccc3)[C@H]2N1C(=O)CC (mixture of isomers)	-3	7	-17	nt	1[16.7 µM]	-4
O=c1c2ccccc2nc(/C=C/c2cccc([N+](=O)[O-])c2)n1CCO	12	-6	nt	-26	nt	15
c1ccc(-c2nn(-c3ccccc3)[n+](-c3ccccc3)n2)cc1	77*	-54	-8	43	6	11
C=CCN=C1NC(c2cccc(Cl)c2)C(C(=O)OC)=C(C)N1Cc1ccc(C(F)(F)F)cc1 (configuration not stated)	-3	nt	nt	16	nt	14
CO[C@@H](CN(C)S(=O)(=O)c1ccc(F)cc1)[C@H](C)CN([C@@H](C)CO)S(=O)(=O)c1cccc(Cl)c1	nt	-20	-11	nt	nt	9
O=C(N/N=C/c1ccccn1)c1cc(-c2ccc(Br)cc2)nc2ccccc12	66*	-5	nt	-7	nt	17
SMILES	PAX8 inh HTS	GSIS activator	C2C12 statin	HIV Env fusion	miR-122 sensor	EWS-Fli inh
C[C@@H]1CN([C@H](C)CO)C(=O)c2cc(NC(=O)CCCCCC(=O)Nc3ccccc3N)ccc2O[C@@H]1CN(C)S(=O)(=O)c1ccc(F)cc1	-7	-2	nt	nt	nt	nt
CC(=O)N/C(=C\c1ccccc1)C(=O)OCC(=O)NC1CCCC1	150*	12	nt	nt	0	4
CC1=CC(C)(C)N2C(=O)C3(C(C#N)=C(N)OC4=C3C(=O)CC(C)(C)C4)c3c(C)c(C)cc1c32 (configuration not stated)	nt	-11	92*	nt	8	3
CC(=O)c1cc(C#N)c(Oc2ccc(Cl)cc2Cl)nc1C	nt	nt	167*	nt	-7	nt
COc1ccccc1C(=O)Nc1ccc2c(c1)C(=O)N(C)[C@@H]1CC[C@@H](CC(=O)NCc3ccc(Cl)c(Cl)c3)O[C@H]1CO2	93*	-15	-15	nt	39[16.7 µM]	2
Cc1cccc(N2CCN(C(=O)C3CCN(S(=O)(=O)c4c(C)noc4C)CC3)CC2)c1C	14	-5	9	19	-9	20
O=C(Nc1cccc(Cl)c1)c1ccc2c(c1)SC1=NS(=O)(=O)CCN12	75*	5	nt	-4	nt	21
C[C@H]1CN([C@@H](C)CO)C(=O)c2cccc(NC(=O)NC3CCCCC3)c2O[C@H]1CN(C)S(=O)(=O)c1ccc(Cl)cc1	72*	-13	-4	nt	-16[16.7 µM]	24
COc1ccc(S(=O)(=O)N(C)C[C@H]2Oc3ccc(NC(=O)c4ccncc4)cc3CC(=O)N([C@@H](C)CO)C[C@@H]2C)cc1	nt	9	8	-6[16.7 µM]	6[16.7 µM]	-1
CC[C@@H](C)[C@H](CNC)NC[C@@H](Cc1cccc2ccccc12)NCCc1cccc(C(F)(F)F)c1	103*	+	-37	?	nt	45
Cc1ccc(S(=O)(=O)NCC(=O)OCC(=O)c2cccs2)cc1	-8	nt	125*	29	-9	nt
COC(=O)[C@]12C[C@H](CC(=O)N3CCC(c4ccccc4)CC3)C(=O)N(CCC3=CCCCC3)C1=C[C@H](C(C)(C)C)O[C@@H]2C	8	nt	nt	2	nt	11
COc1cc(C=C2CN(C)C(=O)C2=O)ccc1O	-11	-9	13	nt	0	9
COc1cccc(NC(=O)Cn2c(=O)n(C)c(=O)c3sc4c(c32)COC(C)(C)C4)c1	7	-5	136*	-1	-6	nt
CCOC(=O)c1ccc(NC(=O)c2nc[nH]c2C(=O)NCCNC(=O)c2[nH]cnc2C(=O)Nc2ccc(C(=O)OCC)cc2)cc1	-13	14	11	82*	-6	60*
CC(C)CC(=O)NC(=S)Nc1ccc(S(=O)(=O)NC(C)(C)C)cc1	4	nt	nt	38	nt	14
CC(C)Oc1ccc(C(=O)CCN2CCOCC2)cc1	42	51*	nt	9	nt	6
CC1=NNC(=O)/C1=C\c1cn(-c2ccccc2)nc1-c1cccs1	4	4	nt	-271	nt	77*
O=C(C[C@@H]1CC[C@H]2[C@@H](COC[C@@H](O)CN2S(=O)(=O)c2cccc(Cl)c2)O1)Nc1ccc(-c2ccccc2)cc1	21	11	-31	nt	-9[16.7 µM]	-1
NC(=O)c1ccc(NC(=O)C2COc3ccccc3O2)cc1 (configuration not stated)	25	1	-1	10	-8	-18
Cc1ccc2nc(-c3ccc(N)cc3)sc2c1	13	-3	nt	-113	-5	69*
O=C(COC(=O)c1cccnc1Cl)Nc1cc(S(=O)(=O)N2CCCCCC2)ccc1Cl	16	42*	-5	19	nt	3
